Measured values from ChEMBL document CHEMBL3988442, “University of Dundee, Small-Polar-MMV Screening Library” (2021).
The campaign covered roughly 69,000 compounds. About 950 (1.4%) showed an effect of 50% or more. For the sample, strong results were picked, then their nearest neighbours and some compounds at random.

Test system: Mycobacterium tuberculosis
Assay: Cornell M. t heat shock assay; further: in the data most compounds retested in dose-response had high values
Type: functional, organism-based
Parameters: dose or concentration left out as unconfirmed

**Q.** For `OC1(c2ccccc2F)CCN(Cc2ccccc2N2CCCC2)CC1`, which “Percent Effect” value is on record?
**A.** -5.486%

**Q.** Which “Percent Effect” value does the source give for `CCc1cc(NCCN2CCNC2=O)n2nc(C)c(C)c2n1` here?
**A.** -8.001%

**Q.** Which “Percent Effect” value does the source give for `CC(C)c1cc2c(s1)NC(c1ccccn1)NC2=O` (configuration not stated) here?
**A.** 100.6%

**Q.** `CN1CC(=O)N(c2cnn(C)c2)CC12CCN(Cc1cccnc1)C2.O=C(O)C(F)(F)F.O=C(O)C(F)(F)F.O=C(O)C(F)(F)F` (configuration not stated) was tested. Which “Percent Effect” value did it give?
**A.** -54.01%

**Q.** `COc1ccc(C(CNS(=O)(=O)c2cn(C)nc2C)N2CCCC2)cc1.Cl` (configuration not stated) was tested. Which “Percent Effect” value did it give?
**A.** -8.275%

**Q.** How did the “Percent Effect” value turn out when `O=C(CCn1c(=O)oc2ccccc21)NCC(O)c1ccc(Cl)cc1` (configuration not stated) was run?
**A.** -3.948%

**Q.** Which “Percent Effect” value does the source give for `O=C(O)C(F)(F)F.O=C(c1ccncc1F)N1CC[C@@H]2OC(COCC3CC3)CC[C@@H]21` (some centres not stated) here?
**A.** -24.6%

**Q.** How did the “Percent Effect” value turn out when `COc1ccc(CN2CCC3(CC2)CCN(CC(=O)N(C)C)C3=O)cc1.O=C(O)C(F)(F)F` was run?
**A.** 1.282%

**Q.** Which “Percent Effect” value does the source give for `CCn1ccnc1CNCc1ccc(C)cc1OC(C)(C)C` here?
**A.** 55.22%

**Q.** How did the “Percent Effect” value turn out when `Cc1c(NCc2ccc(C#N)cc2)cccc1S(=O)(=O)NC1CC1` was run?
**A.** 50.41%

**Q.** Which “Percent Effect” value does the source give for `CN(C)Cc1cncc2c1CCN(Cc1ccoc1)C2.Cl.Cl.Cl` here?
**A.** -10.16%

**Q.** With `CCSCCNc1nc(-c2ccccn2)nc2c1c(C)nn2C` as the molecule, how does the “Percent Effect” value read?
**A.** 102%

**Q.** With `O=C(CCc1ccccc1F)NS(=O)(=O)c1ccc2c(c1)OCCO2` as the molecule, how does the “Percent Effect” value read?
**A.** -5.66%

**Q.** For `CCCC(O)CN1CCC(=O)N(C)Cc2cc(F)ccc21` (configuration not stated), which “Percent Effect” value is on record?
**A.** 66.32%

**Q.** `CS(=O)(=O)NC1CCN(C(=O)c2cc3ccccc3s2)C1` (configuration not stated) was tested. Which “Percent Effect” value did it give?
**A.** 0.7353%

**Q.** For `CCc1cnc(N)nc1N[C@@H](C)c1ncccc1C`, which “Percent Effect” value is on record?
**A.** -10.37%

**Q.** How did the “Percent Effect” value turn out when `CC(=O)N1C[C@@H]2CN(Cc3cccnc3)CCO[C@@H]2C1.O=C(O)C(F)(F)F.O=C(O)C(F)(F)F` was run?
**A.** -47.04%

**Q.** How did the “Percent Effect” value turn out when `O=C(O)C(F)(F)F.O=C(O)C(F)(F)F.c1cc(CN2CCc3ncc(CN4CCCCC4)n3CC2)cs1` was run?
**A.** -20.06%

**Q.** How did the “Percent Effect” value turn out when `O=C(O)C(F)(F)F.O=C(O)C(F)(F)F.O=C(c1ccnnc1)N1C[C@@H]2OCCN(CCN3CCCC3)[C@@H]2C1` was run?
**A.** -5.03%

**Q.** With `Cc1ccc(CCNc2nc(-c3ccncc3)nc3c2CCNCC3)o1` as the molecule, how does the “Percent Effect” value read?
**A.** 6.799%

**Q.** With `O=C(O)C(F)(F)F.O=C(O)C(F)(F)F.O=C(O)C(F)(F)F.c1cncc(CN2CCC3(CC2)CC(c2cccnc2)CO3)c1` (configuration not stated) as the molecule, how does the “Percent Effect” value read?
**A.** -27.59%

**Q.** How did the “Percent Effect” value turn out when `CCN1CCC2(CCC(=O)N2Cc2cccc(C)n2)CC1.O=C(O)C(F)(F)F.O=C(O)C(F)(F)F` was run?
**A.** -30.9%

**Q.** With `c1ccc(CN2C[C@H]3CC[C@@H]2CN(Cc2nnc(C4CC4)o2)C3)cc1` as the molecule, how does the “Percent Effect” value read?
**A.** -5.775%

**Q.** `Cc1ccc(-c2cc(-c3c(C)nn(CCO)c3C)c(C#N)c(N)n2)cc1` was tested. Which “Percent Effect” value did it give?
**A.** 10.03%

**Q.** With `CC(C)N(C)Cc1cncc2c1CCN(C1CCOCC1)C2.Cl.Cl.Cl` as the molecule, how does the “Percent Effect” value read?
**A.** 21.63%

**Q.** For `c1ccc(-c2cc(CN3CCCC(Cn4cncn4)C3)on2)cc1` (configuration not stated), which “Percent Effect” value is on record?
**A.** -1.952%

**Q.** For `CCc1cc(NCCCNS(C)(=O)=O)nc(-c2ccncc2)n1`, which “Percent Effect” value is on record?
**A.** -1.348%
